HCV inhibitor: HCV inhibition; actives 3.4% (n = 340,000); AID 651820; Potency, µM (top dose mostly 41.8 µM), for the others: top-dose activity change, negative = inhibition, hits mostly inhibitors; Huh7.5.1 HCVcc-Cre infection, luciferase reporter, 44 h; note: % is set by controls: 0 for no effect and ±100 for the full control effect
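Whole-lifecycle infectious HCVcc-Cre system; cells 1,000/well, compound then virus (~0.5 moi) added 4 h after plating, 44 h culture. Luciferase read 15 sec following 15 min substrate incubation, room temp.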
NS1 inh: blocks influenza NS1 protein function; Potency, µM (doses to about 46.1 µM), for the others: at the highest dose activity, positive = more growth; actives 0.4% (n = 270,000); calls by dose curve; note: actives are rising curves; nearly all actives have a fitted effect of over 50% in size
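Recovery from NS1-induced slow growth read by OD600 in budding yeast switched to galactose assay medium (pH 6.0, -URA) at 1:100 dilution. Compound 23 nl per well; the matching strain lacking NS1 serves as control.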
Pf growth 96h: P. falciparum growth inhibition at 96 hours | P. falciparum luciferase reporter growth, 96 h | Potency, µM (top dose mostly 28.7 µM), for the others: at the highest dose activity change, negative = inhibition, actives largely listed as inhibitors | actives 6.9% (n = 320,000); note: % is set by controls: 0 for no effect and ±100 for the full control effect
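Compounds incubated with erythrocytes infected by luciferase-expressing P. falciparum (2% hematocrit, 0.05% parasitemia final) for 96 hours, 37 C in 5% CO2. Growth inhibition scored as decreased luciferase luminescence.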
Pf growth 48h: inhibits P. falciparum growth in the first generation, 48 h. P. falciparum luciferase growth in erythrocytes, 48 h. Potency, µM (top dose mostly 28.7 µM), without a hit: top-dose activity change, negative = inhibition, hits mostly inhibitors. actives 5.9% (n = 310,000); note: % is set by controls: 0 for no effect and ±100 for the full control effect
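Cell-based growth assay: transgenic P. falciparum expressing firefly luciferase, cultured in red cells within RPMI 1640 containing 0.5% w/v Albumax, 24 mM bicarbonate and gentamycin. A drop in luciferase activity indicates inhibition.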
VACV mCherry inh: vaccinia inhibition (mCherry reporter); Vaccinia virus mCherry reporter infection, fluorescence; Potency, µM (titrated, usually from 36.5 µM), for inactives: top-dose activity change, negative = inhibition, most hits filed as inhibitors; actives 0.63% (n = 310,000); AID 720579; calls by dose curve; tested in A549 cells; note: % is set by controls: 0 for no effect and ±100 for the full control effect; nearly all actives have a fitted effect of over 35% in size
VACV Venus inh: inhibitors of vaccinia virus (Venus reporter); Vaccinia virus Venus reporter expression, fluorescence; Potency, µM (titrated, usually from 36.5 µM), for the others: at the top dose activity change, negative = inhibition, usual class: inhibitors; actives 0.46% (n = 330,000); AID 720580; calls by dose curve; tested in A549 cells; note: % is set by controls: 0 for no effect and ±100 for the full control effect; nearly all actives have a fitted effect of over 30% in size
* = called active by the depositor. Sampled rows, rich in hits. Any-hit rate of the full collection: about 11%. Unless noted, calls come from the whole dose curve; as a rule, active = well fitted inhibition curve with a large enough effect; inconclusive = small, poorly fitted or top-dose-only effect, or another doubt; inactive = no such curve, though single readings can be large or run the other way. Potency is the fitted concentration of half-maximal effect.

`COc1ccc(OC)c(/C=N/NC(=O)CNC(=O)c2ccc(S(=O)(=O)N3CCCC3)cc2)c1` gave HCV inhibitor 13%, Pf growth 96h 4.1µM*, Pf growth 48h 27%, VACV mCherry inh inactive and VACV Venus inh -9%.
For CC1(C)CC(C(=O)N2CCOc3ccc(CN4CCC(Oc5cccnc5)CC4)cc3C2)CCO1 (stereo not drawn) the results were VACV mCherry inh -1% and VACV Venus inh -17%.
For COc1cc(C2NC(=O)NC(C)=C2C(=O)OC2CCCC(C)C2)ccc1O (stereo not drawn) the results were HCV inhibitor 10%, NS1 inh 8%, Pf growth 48h 10µM*, VACV mCherry inh -12% and VACV Venus inh -13%.
CCOC(=O)C1CCN(C(=O)c2ccccc2NC(=O)C2=C(C)OCCS2)CC1 was read as HCV inhibitor 17%, NS1 inh 8%, Pf growth 96h inconclusive and Pf growth 48h 10µM*.
CC12CCC(C(=O)N3CCN(Cc4ccccc4)CC3)(OC1=O)C2(C)C (stereo not drawn) was read as HCV inhibitor -3%, NS1 inh -13%, VACV mCherry inh -1% and VACV Venus inh -8%.
Screening O=C(Cc1cccc(NC(=O)C2CCN(C(=O)C3CC3)CC2)c1)Nc1cccc(C(=O)N2CCCC2)c1 returned HCV inhibitor inconclusive, Pf growth 96h inconclusive, Pf growth 48h inconclusive, VACV mCherry inh inactive and VACV Venus inh -11%.
For COC(=O)C1=C(C)NC(=S)NC1c1ccco1 (stereo not drawn) the results were HCV inhibitor -4%, Pf growth 96h 25%, Pf growth 48h -5%, VACV mCherry inh -10% and VACV Venus inh -10%.
`Cn1cc(CNC(=O)c2cc(-c3ccccc3)nc3ccc(Br)cc23)cn1` gave HCV inhibitor inconclusive, NS1 inh 11%, Pf growth 96h inconclusive, Pf growth 48h 13µM*, VACV mCherry inh -10% and VACV Venus inh -1%.
`CCCC(=O)N1c2ccccc2C(=C2SC(C(=O)OC)=C(C(=O)OC)S2)C(=S)C1(C)C` gave HCV inhibitor 3%, NS1 inh 15%, Pf growth 96h -28%, Pf growth 48h 17%, VACV mCherry inh inconclusive and VACV Venus inh -12%.
Screening Cc1ccc(NC(=O)Cn2nnc(C(=O)NCc3cccs3)c2N)cc1Cl returned HCV inhibitor 1%, NS1 inh -8%, Pf growth 96h 9.3µM*, Pf growth 48h 37%, VACV mCherry inh -5% and VACV Venus inh -3%.
Screening O=C(CSc1nc2ccccc2s1)N1c2ccccc2Sc2ccc(Cl)cc21 returned HCV inhibitor inconclusive, NS1 inh 25%, Pf growth 96h 5.9µM* and Pf growth 48h inconclusive.
`Nc1ccc(Nc2nc(-c3ccncc3)cs2)cc1` gave HCV inhibitor 7.9µM*, NS1 inh -4%, Pf growth 48h -33%, VACV mCherry inh -21% and VACV Venus inh -12%.
Screening CCOC(=O)C1CCN(c2cc3c(cc2NC(=O)c2ccccc2)n(C)c(=O)n3C)CC1 returned HCV inhibitor -25%, NS1 inh 1%, Pf growth 96h inconclusive and Pf growth 48h inconclusive.
For Cc1cc(=O)[nH]c(Nc2ccc(C(=O)OC(C)C)cc2)n1 the results were HCV inhibitor -16%, NS1 inh -8%, Pf growth 96h 2.6µM*, Pf growth 48h inconclusive and VACV Venus inh -16%.
For O=C(C1CCN(C2CCN(C/C(Cl)=C/c3ccccc3)CC2)CC1)N1CCOCC1 the results were HCV inhibitor inconclusive, NS1 inh 0%, Pf growth 96h 10µM* and Pf growth 48h -11%.
CC[N+]1(C)CCC(=C2c3ccccc3CC(=O)c3sccc32)CC1 (stereo not drawn) was read as HCV inhibitor 1%, NS1 inh 0%, Pf growth 96h 12µM* and Pf growth 48h inconclusive.
For Clc1cccc(Cl)c1Cn1cnc2c(N3CCCCCC3)ncnc21 the results were HCV inhibitor inconclusive, NS1 inh -11%, Pf growth 48h 10µM*, VACV mCherry inh inactive and VACV Venus inh -13%.
`Cc1ccc(C2/C(=C(\O)c3c(C)nc4ccccn34)C(=O)C(=O)N2CCCN(C)C)o1` (stereo not drawn) gave NS1 inh 7%.
O=C(C1=C[C@H](c2csc3ccccc23)C[C@H](OCCCCO)O1)N1CCN(Cc2ccc3c(c2)OCO3)CC1 was read as HCV inhibitor inconclusive, NS1 inh -14%, Pf growth 96h 1.5µM*, Pf growth 48h 2.3µM*, VACV mCherry inh inconclusive and VACV Venus inh inconclusive.
Cc1ccc(C(=O)NCc2ccco2)cc1S(=O)(=O)N1CCCC1 was read as HCV inhibitor 2%, NS1 inh 7%, Pf growth 96h 27%, Pf growth 48h 12µM*, VACV mCherry inh inconclusive and VACV Venus inh -12%.
Screening O=C(c1ccc(COc2ccccc2Cl)o1)N1CCOCC1 returned HCV inhibitor 2%, NS1 inh -20%, Pf growth 96h -20%, Pf growth 48h 17%, VACV mCherry inh -20% and VACV Venus inh -15%.
Cc1ccc2c(c1)CCCN2CC(=O)Nc1cc(S(=O)(=O)N2CCCC2)ccc1Cl was read as HCV inhibitor inconclusive, Pf growth 96h 4.7µM* and Pf growth 48h 10µM*.
Cc1ccc(NC(=O)c2ccc(C)c(NC3=NC4CS(=O)(=O)CC4S3)c2)cc1C (stereo not drawn) was read as HCV inhibitor -12%, NS1 inh -7%, Pf growth 96h 16%, Pf growth 48h 5%, VACV mCherry inh inactive and VACV Venus inh -14%.
Screening COc1ccc(C(=O)N2CCN(c3ncccn3)CC2)cc1[N+](=O)[O-] returned HCV inhibitor 9%, NS1 inh 5%, Pf growth 96h inconclusive and Pf growth 48h 5%.
O=C(Nc1ccc(F)cc1F)c1ccc2c(c1)[nH]c(=O)n2Cc1ccc(F)cc1 was read as HCV inhibitor -27%, NS1 inh 25%, Pf growth 96h 39% and Pf growth 48h -20%.
`CCCNC(=O)C1(CC2CC(c3ccccc3)=NO2)CCN(C(=O)c2cc(OCC)c(OCC)c(OCC)c2)CC1` (stereo not drawn) gave HCV inhibitor inconclusive, VACV mCherry inh -27% and VACV Venus inh -24%.
For Cc1cc(=O)[nH]c(N2CCN(c3ccc(Cl)cc3)CC2)n1 the results were HCV inhibitor inconclusive, VACV mCherry inh inactive and VACV Venus inh -3%.
COc1ccc(C(=O)/C=C/C(=O)N(CC(=O)NC2CCCCC2)Cc2ccccc2)c(O)c1 was read as HCV inhibitor inconclusive, NS1 inh 3%, Pf growth 96h 2.6µM*, Pf growth 48h inconclusive, VACV mCherry inh inactive and VACV Venus inh -13%.
